In the library only some 13% were active in any assay of this set; here they are far more common.
HCV inh: HCV inhibition | Huh7.5.1 HCVcc-Cre infection, luciferase reporter, 44 h | actives 3.4% (n = 340,000) | Potency, µM (series often up to 41.8 µM), without a hit: at the top dose activity change, negative = inhibition, most hits filed as inhibitors; active = well fitted inhibition curve with a large enough effect; inconclusive = small, poorly fitted or top-dose-only effect, or another doubt; inactive = no such curve, though single readings can be large or run the other way; also: potency is read from the fitted curve at half-maximal effect; % is scaled to controls: 0 for no effect and ±100 for the full control effect
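A cell-based infection assay in which seeded cells (1,000 per well) receive test compound after 4 h, are inoculated with HCVcc-Cre at approximately 0.5 moi, and are incubated 44 h before luminescence detection.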
Marburg entry inh: blocks Marburg virus binding to or entry into cells | Marburg virus pseudotyped entry inhibition, cell reporter | actives 1.8% (n = 300,000) | Potency, µM (highest dose often 37.8 µM), inactives show top-dose activity change, negative = inhibition, usual class: inhibitors; calls by dose curve; tested in HEK293 cells; also: potency is read from the fitted curve at half-maximal effect; % is scaled to controls: 0 for no effect and ±100 for the full control effect
FMDV antiviral: antivirals against foot and mouth disease virus. FMDV antiviral cell-based qHTS. Potency, µM (titrated, usually from 57.9 µM), for the others: at the highest dose activity change, negative = inhibition, most hits filed as inhibitors. actives 1.2% (n = 410,000); calls by dose curve; tested in HEK293T cells; also: read-out not given here; potency is read from the fitted curve at half-maximal effect; % is scaled to controls: 0 for no effect and ±100 for the full control effect; nearly all actives have a fitted effect of over 45% in size
Shiga inhibitor: blocks Shiga toxin action in Vero cells. AID 2315. inhibition, % at 38.7 µM. Vero cells, Shiga toxin protein synthesis inhibition reporter. actives 9.2% (n = 290,000); in the data active = inhibition mostly above about 28%, no sharp cut-off; inactive = mostly below about 43%; also: 0% is about no effect
LASV entry inh: Lassa virus entry inhibition; Lassa virus pseudotype entry inhibition, cell reporter; Potency, µM (top dose mostly 37.9 µM), for inactives: top-dose activity change, negative = inhibition, most hits filed as inhibitors; actives 1.2% (n = 300,000); AID 540256; calls by dose curve; tested in HEK293 cells; also: potency is read from the fitted curve at half-maximal effect; % is scaled to controls: 0 for no effect and ±100 for the full control effect; nearly all actives have a fitted effect of over 50% in size
CHX counter: counter-screen for Shiga toxin inhibitors: cycloheximide protein synthesis inhibition. cell reporter, cycloheximide protein synthesis inhibition counterscreen. max response, %. actives 12% (n = 300,000). AID 2314; in the data active = max response mostly above about 13%, no sharp cut-off; inactive = mostly below about 14%; also: read at 38.3 µM for the half of the compounds with a filed dose; 0% is about no effect
Active calls of the source: *; ? = inconclusive; · = no result given; [ ] = another dose, or the depositor's remark.

SMILES	HCV inh	Marburg entry inh	FMDV antiviral	Shiga inhibitor	LASV entry inh	CHX counter
COc1ccc(-c2nc(C3CCCCC3)no2)cc1OC	·	?	71.0%	163.3*	49.3%[14.3 µM]	52.9*
CCN(CC)C(=S)SCC(=O)c1c(C)[nH]c2ccccc12	?	?	?	22.3	-0.4%	15.4*
CCOC(=O)c1[nH]c2ccc(OC)cc2c1NC(=O)CN1CCc2ccccc2C1	?	?	?	-14.7	?	1.3
CCNc1ccccc(-c2ccc3ccccc3n2)c1=O	18.6%	21.1%	31.3%	133.8*	9.8%	40.5*
O=C(Nc1cccc(F)c1)c1cnc2sc(N3CCCC3)nn2c1=O	·	·	?	·	6.2%[46.1 µM]	·
CCOC(=O)c1c(NC(=O)c2ccoc2C)sc(C)c1C	?	-7.1%[46.1 µM]	-8.9%	-7.3	-2.5%	-2.0
Cc1ccc(-n2c(C)nnc2SCC(=O)N2CCc3ccccc3C2)cc1C	-0.5%	22.0%	-7.9%	-2.2	-13.5%	-5.5
CC(=O)N1CCc2c(sc(NC(=O)c3ccc4c(c3)OCCO4)c2C#N)C1	2.82µM*	·	21.4%	12.7	·	12.5*
CC1=NNC(=O)/C1=C\c1cn(-c2ccccc2)nc1-c1ccc(Cl)cc1	?	?	10µM*	-8.1	?	1.9
COc1ccc(C(=O)NNC(=O)C(=O)Nc2ccc(C)cc2)cc1	1.5%	6.7%[46.1 µM]	-11.4%	7.4	2.6%	4.2
NC(=O)c1ccsc1NC(=O)c1coc2ccccc2c1=O	-17.6%	-20.9%	14.8%	103.7*	5.5%	23.7*
O=C(NCc1csc(-c2cccs2)n1)Nc1ccc(F)cc1F	2.1%	·	33.8%	21.1	·	6.6
CCCC(C)C(=O)Nc1ccc2c(c1)OCCO2 (stereo unspecified)	7.4%	25.1%	-0.2%	85.8*	-0.2%	50.2*
O=[N+]([O-])c1ccc(CN2CCN(c3ccc([N+](=O)[O-])cc3)CC2)cc1	?	-18.9%	0.0%	-17.9	?	-2.5
CCOC(=O)c1ccc(NC(=O)c2oc3ccc4c(c3c2C)C(=O)CC(C)(CC)O4)cc1 (stereo unspecified)	·	?	?	·	2.4%[46.1 µM]	·
COc1cccc(/C=C2/SC(=S)N(CCC(=O)N3CCOCC3)C2=O)c1	?	5.01µM*	17.7%	-3.8	?	-3.7
Cc1cc(C)cc(-n2c(SC(C)C(=O)NCc3ccc4c(c3)OCO4)nc3ccccc3c2=O)c1 (stereo unspecified)	?	?	-7.5%	13.3	?	1.5
COc1ccc(C(CNC(=O)C2CC2)N(C)C)cc1 (stereo unspecified)	7.9%	·	15.6%	26.8*	·	16.7*
COc1cccc2nc3c(C(=O)NCCN(C)C)cccc3cc12	?	7.08µM*	0.2%	·	?	·
O=C(NCCCN1CCOCC1)c1ccc2c(c1)N(Cc1c(F)cccc1Cl)C(=O)c1ccccc1S2	?	·	?	-4.6	·	-9.2
COc1ccccc1C(=O)O/N=C(\N)c1ccccn1	8.8%	3.55µM*	-17.1%	33.8	?	22.4*
Cc1ccc(CONC(=O)c2ccccc2)cc1	-20.6%	7.6%[46.1 µM]	25.3%	67.1*	?	39.6*
Cc1cc(C)cc(NC(=O)C2COc3ccccc3O2)c1 (stereo unspecified)	·	·	-14.6%	·	·	·
COCCNc1nc(SCc2ccccc2)nc2sc3c(c12)CCC3	?	-0.6%	?	0.6	4.7%	1.9
Cn1cccc1-c1nc2ccc([N+](=O)[O-])cc2[nH]1	-19.3%	?	15.4%	39.7*	0.9%	32.5*
SMILES	HCV inh	Marburg entry inh	FMDV antiviral	Shiga inhibitor	LASV entry inh	CHX counter
CCOC(=O)CN(Cc1ccccc1)C(C(=O)NC1CCCCC1)c1ccc(OC)cc1 (stereo unspecified)	·	-17.4%[46.1 µM]	-5.7%	·	12.3%[46.1 µM]	·
Cc1cc(Cl)c2oc(C(=O)N3CCN(C4CCS(=O)(=O)C4)CC3)c(C)c2c1 (stereo unspecified)	5.9%	·	-6.7%	-10.0	·	-1.0
COc1ccc(CNC(=O)c2ccc(N(C)S(=O)(=O)c3ccc(C)cc3)cc2)cc1	4.47µM*	?	-15.1%	-7.6	?	-1.7
CC(C)CN1CCN(Cc2ccc3ncccc3c2)CC1CCO (stereo unspecified)	-1.7%	-21.6%[46.1 µM]	5.1%	-6.8	?	4.8
Cc1cc(Nc2ccc(Cl)cc2)nc(-c2ccccc2O)n1	11.2µM*	·	19.5%	46.3	·	15.1
C#CCOCCOCCOCCNc1nc(N2CCN(C(=O)[C@H]([C@@H](C)CC)n3cc([C@@H](N)CC(C)C)nn3)CC2)nc(N2CCN(C(=O)[C@H](Cc3cc4ccccc4[nH]3)n3cc([C@@H](N)Cc4ccc(O)cc4)nn3)CC2)n1	29.9%	·	-5.6%	-15.4	·	3.3
COc1ccc(/C=C2\SC(=O)N(CCNC(=O)C3=COCCO3)C2=O)cc1	?	10.6%	38.2%	·	3.8%	·
CSCCC(NC(=O)COc1ccccc1)C(=O)N1CC(C)OC(C)C1 (stereo unspecified)	0.5%	·	-11.4%	·	·	·
O=C(N/N=C/C=C/c1ccccc1[N+](=O)[O-])c1ccncc1	-1.2%	-7.3%[46.1 µM]	-9.2%	6.5	0.3%[46.1 µM]	-3.7
O=C(CNc1ccc(Br)cc1)c1ccccc1	-12.2%	3.3%	50.4%	20.6	28.1%	18.4*
O=C(NN=Cc1ccc(O)cc1)C(=O)NN=Cc1ccc(O)cc1	8.3%	0.9%[46.1 µM]	7.2%	·	25.9%[46.1 µM]	·
CC1(C)NC(=O)N(CCCCOc2ccc3c(c2)CCC3)C1=O	?	-18.0%	?	16.4	9.3%	10.9
CN(C)CCCNC(=O)C[C@H]1C[C@H](C(=O)N2CCCCC2)[C@@]2(C)c3[nH]c4cc(CCC(=O)N(C)C)ccc4c3CCN2C1=O	?	3.4%	-6.6%	·	·	·
Cn1c(SCCOc2ccccc2Cl)nnc1-c1cccs1	7.3%	9.1%	15.2%	38.7*	12.5%	25.9*
O=C(CCC(=O)Nc1ccc(Cl)cc1)N/N=C/c1ccc2c(c1)OCO2	·	7.6%	5.8%	-13.3	?	-2.0
Cc1ccc(C)c(N(CC(=O)Nc2cc(Cl)ccc2Oc2ccccc2)S(C)(=O)=O)c1	1.0%	12.6µM*	-24.0%	-10.1	?	-3.6
Cc1ccc(C)c2c1[nH]c1ccc([N+](=O)[O-])cc12	10µM*	-16.5%	-12.2%	-11.5	?	-4.3
CN(C)C(CNC(=O)c1cc(S(=O)(=O)N(C)c2ccccc2)ccc1Cl)c1ccccc1 (stereo unspecified)	7.08µM*	?	-27.5%	-5.2	?	-1.7
CC1=C(C(=O)OC2CCCCC2)C(c2cccc([N+](=O)[O-])c2)NC(=O)N1 (stereo unspecified)	11.2µM*	·	-11.9%	-0.7	·	-2.1
COc1ccc(C)cc1NC(=O)CSc1nnc(-c2ccc(C)cc2)o1	-17.3%	·	-29.2%	24.4	·	3.5
O=C(CN1CCN(S(=O)(=O)c2ccc(F)cc2)CC1)N1CCOCC1	10.0%	-1.0%	-2.0%	8.2	1.4%	-4.4
C/C(CC(=O)Nc1ccc2c(c1)OCCO2)=N\NC(=O)Cc1ccc(Cl)cc1	-22.7%	0.2%[46.1 µM]	-4.4%	129.2*	?	-1.7
O=C(Nc1cccc(O)c1)c1cc(-c2ccccc2Cl)on1	0.5%	7.08µM*	11.2µM*	-11.7	5.01µM*	6.2
Cc1cc(NC(=O)CSc2nnc(-c3cccc(Cl)c3)o2)no1	·	-18.3%	-7.8%	-3.3	-27.9%	1.1
CC(=O)Nc1cccc(C(=O)N/N=C/c2ccccc2F)c1	9.8%	?	14.3%	28.1*	0.1%	46.1*
CCN(c1cccc(C)c1)S(=O)(=O)c1ccc(-c2cc(C)no2)s1	15.3%	·	-23.5%	13.8	·	1.4
Cc1ccc(-c2csc3nnc(SCC(=O)Nc4nsc(-c5ccccc5)n4)n23)cc1	?	-3.9%	?	-8.4	-4.8%	0.3
